The source of these data is ChEMBL document CHEMBL4513216, “Probing the Open Global Health Chemical Diversity Library for Multistage-Active Starting Points for Next-Generation Antimalarials” (ACS Infect Dis, 2020).

About 8,600 (12%) of roughly 69,000 compounds showed an effect of 50% or more. The sample holds strong results, similar compounds and a random draw of the others, so the mix is not that of the screen.

The test system of the assay is Plasmodium berghei. As to the kind of experiment: Screen against P. berghei liver stage (PbLuc), transformed with Luciferase, at 10uM. In kind it is functional, HepG2. Particulars: tested at 10 uM.
`N#Cc1c(N2CCCCC2)nsc1-c1cccnc1`: the INHIBITION was determined as -0.621%. Next, `c1c(CN2CCCC2)nc2n1CCNC2`: 33.4%; `CNc1oc(COc2ccc3c(c2)OCO3)nc1C#N`: 41.5%. `CN(Cc1ccco1)C(=O)[C@H]1CSCN1C(=O)OC(C)(C)C`: the INHIBITION is on record as 29.6%.

In the case of `CC(=O)Nc1nc2c(s1)C(C)(C)Nc1ccccc1S2`, the INHIBITION was determined as 59%.

`Cn1ccnc1CNCC1CCCN1c1cccnn1` (stereo not drawn): the INHIBITION amounted to -31.5%. Under `O=C(NC1CCCC1)c1cnn2c(-c3ccco3)ccnc12` stands -16.4%. Turning to `CN(C)c1ncc(-c2cc(C(=O)NCCC#N)n(CC3CC3)c2)cn1`, the INHIBITION is recorded as -2.35%. Take `CN(C)C(=O)CNC(=O)c1ccc2ccc(N(C)CC3CC3)n2c1`: the INHIBITION is recorded as 26%. Regarding `Cc1cccc(CN2CCCC2c2cccc(Nc3nccs3)n2)c1` (stereo not drawn), the INHIBITION was 72%. Turning to `COc1ccccc1CC1CCCN(CCC#N)C1` (stereo not drawn), the INHIBITION was 9.32%. Under `CN(CC(N)=O)CC1(c2ccc(Br)cc2)CC1` stands -28.4%; under `CC(C)=CCCC(C)CN1CCC(n2cc(C(=O)NCCO)nn2)CC1` (stereo not drawn), 60.9%; under `Cc1cccc(N2CC[C@@H]3[C@@H](CO[C@H]3CNC(=O)c3ccco3)C2)n1`, -44.2%. `CN(C)c1cc(CNC(=O)Nc2ccc(F)cc2)ccn1`: the INHIBITION stood at 17.8%. For the molecule `CCC(CO)N(Cc1cccnc1)C(=O)c1ccoc1C` (stereo not drawn), the INHIBITION was 3.13%. For `O=C(NCCN1CCOCC1)c1cnc(-c2ccccc2F)s1`, the INHIBITION was 41.6%. Under `Nc1cc(-c2c[nH]nc2C2CCCCN2C(=O)C2CCCC2)ccn1` (stereo not drawn) stands 59.9%; under `COc1ccccc1N1CCN(C(=O)c2ccnc(N(C)C)c2)CC1`, 77.15%. Under `CN1CC(c2ccccc2)CC2(CCN(C(=O)c3ccccc3)CC2)C1` (stereo not drawn) stands 49.4%; under `COCCN1CCN(Cc2cnc(C(C)C)nc2)CC1`, 53.2%. Next, `CCc1nc(C2CCCN2CCS(=O)(=O)c2ccccc2)no1` (stereo not drawn): 22.007%; `CCNC(=O)N1CC2=CC(C)(C)COc3ccc(OC)c(c32)C1`: 22.2%; `OCC1(O)CCCN(Cc2noc(-c3ccccc3)n2)CC1` (stereo not drawn): 41.2%. For the molecule `CC[C@@H](C)[C@H](NC(=O)NC1CCS(=O)(=O)C1)C(=O)NCc1ccncc1` (stereo partly drawn), the INHIBITION is -41.2%. For the molecule `Cc1cc(CN(C2CC2)C(C)C(C)C)no1` (stereo not drawn), the INHIBITION is on record as -26.1%. On to `COCCCN1CCCN(C(C)C(=O)Nc2ccnn2C(C)C)CC1` (stereo not drawn), for which the INHIBITION is 0.139%. With `CC(C)CS(=O)(=O)N1C[C@@H]2C[C@H](C(=O)N(C)C)[C@H](C1)O2`, the INHIBITION was 37.5%. As for `O=C1CC(c2cccnc2)c2c(sc3c2CCCC3)N1` (stereo not drawn), the INHIBITION was determined as 26.9%.

Turning to `CC(=O)N1CC[C@@H]2O[C@H](C(=O)Nc3nc(C)cs3)C[C@@H]21`, the INHIBITION was -24.1%.

Consider `CN(CCc1cccs1)C(=O)Nc1cccc(S(C)(=O)=O)c1`, for which the INHIBITION was -93.6%. In the case of `CC(NC(=O)N1CCNC(=O)CC1)c1c(F)cccc1Cl` (stereo not drawn), the INHIBITION stood at -36.75%. Under `CN(CCc1ccccc1)Cc1c(C2CCNCC2)[nH]c2ncccc12` stands 58.95%; under `COCCNC(=O)[C@H]1CN(Cc2nccs2)C[C@H]2OCC[C@@H]12`, -3.19%. Take `O=c1ccc2c([nH]1)CCC(NCc1ccc(F)cc1)C2` (stereo not drawn): the INHIBITION is listed as 45.1%. With `Cn1cc(CN2CCO[C@@H]3CN(Cc4ccoc4)C[C@@H]3C2)cn1`, the INHIBITION was found to be -18.4%. Under `O=C(CCNC(=O)c1ccoc1)Nc1cc(F)ccc1F` stands 24.8%; under `CCCC(=O)N1CCc2nc3cc(OC)c(OC)cc3c(=O)n2CC1`, 44.1%. Consider `CN1CC2(CCN(S(=O)(=O)C3CC3)CC2)c2ccccc21`, for which the INHIBITION turned out to be 58.5%. Next, `O=C(O)c1cc(-c2cccs2)nc2c(Cl)cnn12`: 47.1%; `N#Cc1cccc(N2CCCC3(CNCCO3)C2)n1` (stereo not drawn): 51.2%; `CCN(CC)c1ncc(CNC2CCc3nc(C(C)C)nn3C2)s1` (stereo not drawn): -3.54%.

Regarding `NC(=O)CCn1cc(CNCCCc2ccncc2)c2ccccc21`, the INHIBITION is recorded as -71.1%. As to `Cn1cnc2c1C(COCC1CCOCC1)CN(C(=O)c1ccco1)C2` (stereo not drawn), the INHIBITION was determined as 64.9%. Under `Cc1csc(C2CCCCN2C(=O)c2cc(C)n(C)n2)n1` (stereo not drawn) stands 17.5%; under `O=C(Cn1nc2c(cc1=O)CCCC2)N[C@@H](C(=O)O)c1ccccc1`, -19%; under `CC(=O)N[C@@H]1CN(C(=O)CC2CCOCC2)C[C@H]1O`, -5.8%. For `Cc1ccc(CNc2n[nH]c(C)n2)cc1`, the INHIBITION was found to be 46.6%. For the molecule `NC(=O)COc1cccc(Cn2cc(Br)cn2)c1`, the INHIBITION is 27%. Next, `COc1cccc(Nc2nc(-c3ccncc3)nc3c2CNCC3)c1`: 51.7%; `O=C(NC1CCC1)[C@@H]1C[C@@H]2CCN(Cc3ccncc3)C[C@H]2O1`: 32.7%; `Cc1nc(CSCCC(=O)NCc2ccc(N(C)C)cc2)cs1`: -58%. As to `CC(CN1CCOCC1)NC(=O)N1CCN(S(C)(=O)=O)CC1` (stereo not drawn), the INHIBITION was -34.4%. Under `N#Cc1ccc(NCCS(=O)(=O)N2CCc3ccccc32)nc1` stands 14%; under `CSCCC(NC(=O)C1CC1)C(=O)N(C)Cc1ccsc1` (stereo not drawn), 42.6%; under `CCCS(=O)(=O)N1Cc2nccn2CC(CN(C)C)C1` (stereo not drawn), -57.5%. For the molecule `CC(C)c1nnc2n1CCN(C(=O)c1ccnc(-n3ccnc3)c1)C2`, the INHIBITION worked out at 31.2%. As to `Cc1nc(CN(C)C(=O)c2cccc(CC3CCNCC3)c2)no1`, the INHIBITION came to 34%.
